RBX1-CUL1 inh = human ROC1-CUL1 E3 ligase inhibition | P62877+Q13616 | in vitro K48 di-Ub FRET, acceptor:donor ratio, 45 min | inhibition, % at 10 µM | hit rate 0.6% among 140,000 | AID 1347404; in the data active = inhibition above about 25%
Target sequence (P62877 whole entry, looked up): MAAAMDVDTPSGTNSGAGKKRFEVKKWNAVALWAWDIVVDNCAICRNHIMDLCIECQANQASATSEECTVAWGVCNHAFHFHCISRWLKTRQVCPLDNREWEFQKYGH
Target sequence (Q13616 whole entry, looked up): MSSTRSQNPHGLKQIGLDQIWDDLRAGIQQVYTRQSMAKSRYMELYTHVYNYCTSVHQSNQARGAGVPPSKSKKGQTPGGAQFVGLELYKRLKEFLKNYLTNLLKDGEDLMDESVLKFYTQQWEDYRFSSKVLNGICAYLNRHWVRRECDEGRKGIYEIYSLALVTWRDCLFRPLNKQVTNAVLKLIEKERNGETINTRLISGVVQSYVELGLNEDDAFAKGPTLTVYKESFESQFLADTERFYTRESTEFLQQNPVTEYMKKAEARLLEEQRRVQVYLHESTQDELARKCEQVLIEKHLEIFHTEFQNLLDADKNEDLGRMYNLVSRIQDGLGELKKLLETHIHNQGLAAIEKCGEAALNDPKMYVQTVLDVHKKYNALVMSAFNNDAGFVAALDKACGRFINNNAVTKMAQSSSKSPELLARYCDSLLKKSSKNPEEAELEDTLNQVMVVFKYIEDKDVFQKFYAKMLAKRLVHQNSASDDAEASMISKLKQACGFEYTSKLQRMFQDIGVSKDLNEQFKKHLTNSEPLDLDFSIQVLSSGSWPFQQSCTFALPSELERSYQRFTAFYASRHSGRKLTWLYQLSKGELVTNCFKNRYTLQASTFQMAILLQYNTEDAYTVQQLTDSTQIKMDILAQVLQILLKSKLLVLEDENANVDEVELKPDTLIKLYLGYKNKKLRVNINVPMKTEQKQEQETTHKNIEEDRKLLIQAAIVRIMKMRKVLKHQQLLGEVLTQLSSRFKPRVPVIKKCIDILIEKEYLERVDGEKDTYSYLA
Numbers stand for hits; n = inactive. Many of the other results were omitted from the sample, so hits are more common in it than they were.

SMILES | RBX1-CUL1 inh
N=c1c(Nc2ccc(F)cc2)nnc(N)n1C(=O)c1ccccc1 | n
Cc1cc(=O)n2[nH]c(SCCC(C)C)nc2n1 | n
CC1=NN(c2nc(-c3ccc(Br)cc3)cs2)C(=O)C1N=Nc1ccc(Oc2ccccc2)cc1 (stereo not given) | n
Cc1cc(Cl)ccc1NC(=O)CN1CCC(C)CC1 | n
C#CCNC(=O)C[n+]1c2ccccc2n2nc3c(cc21)c1cccc2cccc3c21 | n
CCC(=O)N1CCc2cc(S(=O)(=O)NC(CC(C)C)C(=O)NCCc3ccccc3)ccc21 (stereo not given) | n
COC12C=CC(CC1)C1C(=O)c3cccc(O)c3C(=O)C12 (stereo not given) | n
N#CC1C(=N)Oc2cc(O)c(C=Nc3cc(C(F)(F)F)ccc3Cl)cc2C1c1ccco1 (stereo not given) | 85
Cc1nonc1CN(C)C(=O)c1ccc(C2CCCN2)s1 (stereo not given) | n
O=C1NC(=S)N(c2ccccc2)C(=O)/C1=C/c1cc([N+](=O)[O-])c(O)cc1O | 94.5
O=C1C(=O)N(c2nccs2)C(c2ccccc2F)C1C(=O)c1ccccc1 (stereo not given) | n
CC1=Nc2ncnn2C(c2ccc[nH]2)C1C(=O)Nc1ccc(C)cc1C (stereo not given) | n
O=C(O)c1nn(-c2ccccc2)c(-c2ccccc2)c1C(=O)c1ccccc1 | n
Cc1sc(NC(=O)/C=C/c2ccco2)c(C(N)=O)c1C | n
C/C(=N/N1CCN(Cc2ccc(C)cc2)CC1)c1ccc(Cl)cc1 | n
CCC(C)c1ccccc1NC(=O)c1ccc(OC)c(Cl)c1 (stereo not given) | n
O=C1C2=C/C(=C\N3CCCCC3)C(=O)N2c2ccccc21 | 75
COc1ccc(C(=O)N2C[C@H](O)[C@@H](N(C)CC3CCOCC3)C2)cc1 | n
COc1cccc(/C=C2\C(=O)Nc3ccc(Br)cc32)c1 | n
Cc1ccc(-c2[nH]nc3c2C(c2ccc(O)c(O)c2)C(C#N)C(=N)O3)cc1 (stereo not given) | 34.6
CCSc1nc2ccccc2c2nc(-c3cccnc3)nn12 | n
O=C(c1coc(COc2cccc3cccnc23)n1)N1CC[C@@H]2CCCC[C@H]2C1 | 57
CN1CCN(C(=O)c2c(NC(=O)c3ccccc3)sc3c2CCCC3)CC1 | n
CCN(CC)c1ccc(/C=C2/N=C(c3ccc(OC)c(OC)c3)OC2=O)cc1 | n
Cc1sc(C2=CC3C(=O)CC(c4ccccc4)CC3=NC2=O)nc1-c1ccc(Cl)cc1 (stereo not given) | n
SMILES | RBX1-CUL1 inh
O=C1CC(N2CCN(c3ccc(F)cc3)CC2)=NC(=O)N1c1cccc(Br)c1 | n
O=C(CN1CCN(c2ccccc2)CC1)NC1Cc2ccccc2Sc2ccccc21 (stereo not given) | n
CCCC(C(=O)O)N1C(=O)/C(=C/C(C)=C/c2ccccc2)SC1=S (stereo not given) | 28.7
CSc1nc(-c2ccc(C)cc2)[nH]c(=O)c1C#N | n
CC(=O)N1CCc2cc(S(=O)(=O)NC(CC(C)C)C(=O)NCCc3cccc(C)c3)ccc21 (stereo not given) | 44
CC1CN(C2CCCCC2)c2nc3c(c(=O)n(CCCO)c(=O)n3C)n2C1 (stereo not given) | n
CCOC(=O)C1=C(C)N=c2s/c(=C/c3cc(Br)c(O)c(Br)c3)c(=O)n2C1c1ccc(Cl)cc1 (stereo not given) | 82.6
CCn1cc(C(=O)NCc2ccc(F)cc2)cn1 | n
Cc1nc2nc(CN3CCOCC3)n(C)c2nc1C | n
COc1ccc(NC(=O)C2CCN(C3NS(=O)(=O)C(c4ccc(C)c(C)c4)C3C)CC2)cc1OC (stereo not given) | n
O=C1c2ccccc2C(=O)C(O)(O)C1(O)O | 100
S=c1[nH]nc(-c2ccco2)n1-c1ccccc1 | n
O=C1NN(c2ccc(Br)cc2)C(=O)/C1=C\c1ccc2c(c1)OCO2 | n
CC(C)CCNCc1ccc(-c2cccc(C(=O)O)c2)o1 | n
COc1ccccc1NC(=O)c1c(C)nc2c(c1-c1ccco1)C(N)C(C#N)S2 (stereo not given) | n
COCC1=NC(=NC(N)=Nc2cccc(C)c2)NC(=O)C1 | n
CCc1ccc(-c2nc3cc(NC(=O)/C=C\c4ccco4)ccc3o2)cc1 | n
CC(C)=CC(=O)/C=C(/C)c1cccs1 | n
CC(C)n1cc(NC(=O)c2ccc(C3CCCN3)s2)nn1 (stereo not given) | n
Cc1ccc(C(=O)NC(=S)Nc2cc([N+](=O)[O-])ccc2Cl)cc1 | n
O=C(O)COc1ccc(Br)cc1/C=C1\SC(=O)N(Cc2ccc(F)cc2)C1=O | n
Cc1cc2c3c(c1)C1C=CCC1C(c1ccc(Br)cc1)N3CC1CC=CC21 (stereo not given) | n
O=c1c2c3ccccc3nn2c(=O)c2c3ccccc3nn12 | n
O=C1N=c2ccc([N+](=O)[O-])cc2=C1N=Nc1c(O)[nH]c2ccc([N+](=O)[O-])cc12 | 45
CSCCNC1CCN(c2ccc(CC(=O)NCc3ccccc3)cc2)CC1 | n
SMILES | RBX1-CUL1 inh
CC(=O)Oc1ccc(-n2c(C)cc(/C=C3\C(=O)N(c4ccccc4)N=C3C)c2C)cc1 | n
CCOC(=O)c1ccc(-c2ccc(/C=C3/C(=O)NN(c4ccc(C)cc4)C3=O)o2)cc1 | n
COc1cc(C=C2C(=O)c3ccccc3C2=O)cc(Br)c1OCC(=O)O | 76
O=C(c1coc(COc2cccc3cnccc23)n1)N1CCCC1 | n
CCOC(=O)NC1(C(Cl)(Cl)Cl)Oc2ccc(Cl)cc2O1 (stereo not given) | n
O=[N+]([O-])c1c(NCCN2CCCC2)ncnc1NCCN1CCCC1 | n
CC1=Nc2ccccc2C1=Cc1sc(=O)n(Cc2c(F)cccc2Cl)c1O | n
CCOC(=O)c1c(NC(=O)c2cc3nc(-c4ccc(OC)cc4)cc(C(F)(F)F)n3n2)sc2c1CCCCC2 | n
CC(C)C1=NN2C(=N)/C(=C\c3cn(Cc4cccc5ccccc45)c4ccccc34)C(=O)N=C2S1 | n
CCc1ccc(OCC(=O)NC(=S)Nc2ccc(S(=O)(=O)Nc3ccc(C)cc3C)cc2)c(Br)c1 | n
COc1ccc(CCNC(=S)S)cc1OC | 99.1
C/C(=N\Nc1nc(-c2ccc(C)cc2)cs1)c1ccccc1O | n
CCOc1cc(C=C2C(=O)NC(=S)NC2=O)cc(Br)c1OCc1ccc(C(=O)O)cc1 | n
CC(C)(CC(=O)Nc1scc(-c2cccs2)c1C(=O)O)CC(=O)Nc1scc(-c2cccs2)c1C(=O)O | n
CCCCC(=O)Nc1ccccc1O | n
CC1=NC(=O)NC(=O)C1S(=O)(=O)N(CC(=O)NCc1ccccc1Cl)c1cc(C)cc(C)c1 (stereo not given) | n
COc1ccccc1NC(=O)CSCC1=Nc2c(Cl)cccc2C(=O)C1 | n
COCCOc1ccc(C(=O)Nc2ccccc2F)cc1 | n
O=C1c2ccccc2C(=O)N1CN1CCCCCC1 | n
N#CC1C(=N)Oc2n[nH]c(-c3ccccc3)c2C1c1ccccc1Cl (stereo not given) | n
O=[N+]([O-])c1ccc(N/N=C/c2cccn2-c2ccccc2)nc1 | n
CCOC(=O)c1c(N)sc(-c2ccccc2)c1-c1ccccc1 | n
CCOC(=O)C1(CCOC)CCCN(Cc2cnc(-c3ccc(Cl)cc3)nc2)C1 (stereo not given) | n
COc1cc2c(cc1OC)C1=C(C3=CCC(=O)[C@@]3(C)CC1)[C@H](C)S2 | 25
CC(C)c1cc(C(=O)N2CCN(c3cccc(Cl)c3)CC2)cs1 | n
Cc1c(C(=O)O)ccc2c1N[C@@H](c1ccc(F)cc1)[C@H]1CC=C[C@@H]21 | 76
CCOC(=O)C1=NN=C2C(=O)N(c3ccc(Br)cc3)C(=O)C12 (stereo not given) | n
